# KCNQ2 pot: enhances the rat KCNQ2 potassium channel | O88943 | CHO-K1 KCNQ2, FluxOR thallium flux fluorescence; hits give high values | AID 2239 | 0.54% of 310,000 active | B-score at 10 µM;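 active = fluorescence ratio B-score at least 3 SD of library B-scores, with initial fluorescence B-score within 3 of them, cut at about 5.3 in these data; same plate scores as AID 2156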;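 note: B-score of peak minus minimum over baseline fluorescence ratio after K+ and Tl+ stimulus; positive B-score means potentiation of KCNQ2 with more thallium influx and brighter signal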
# Target sequence (O88943 whole entry, looked up): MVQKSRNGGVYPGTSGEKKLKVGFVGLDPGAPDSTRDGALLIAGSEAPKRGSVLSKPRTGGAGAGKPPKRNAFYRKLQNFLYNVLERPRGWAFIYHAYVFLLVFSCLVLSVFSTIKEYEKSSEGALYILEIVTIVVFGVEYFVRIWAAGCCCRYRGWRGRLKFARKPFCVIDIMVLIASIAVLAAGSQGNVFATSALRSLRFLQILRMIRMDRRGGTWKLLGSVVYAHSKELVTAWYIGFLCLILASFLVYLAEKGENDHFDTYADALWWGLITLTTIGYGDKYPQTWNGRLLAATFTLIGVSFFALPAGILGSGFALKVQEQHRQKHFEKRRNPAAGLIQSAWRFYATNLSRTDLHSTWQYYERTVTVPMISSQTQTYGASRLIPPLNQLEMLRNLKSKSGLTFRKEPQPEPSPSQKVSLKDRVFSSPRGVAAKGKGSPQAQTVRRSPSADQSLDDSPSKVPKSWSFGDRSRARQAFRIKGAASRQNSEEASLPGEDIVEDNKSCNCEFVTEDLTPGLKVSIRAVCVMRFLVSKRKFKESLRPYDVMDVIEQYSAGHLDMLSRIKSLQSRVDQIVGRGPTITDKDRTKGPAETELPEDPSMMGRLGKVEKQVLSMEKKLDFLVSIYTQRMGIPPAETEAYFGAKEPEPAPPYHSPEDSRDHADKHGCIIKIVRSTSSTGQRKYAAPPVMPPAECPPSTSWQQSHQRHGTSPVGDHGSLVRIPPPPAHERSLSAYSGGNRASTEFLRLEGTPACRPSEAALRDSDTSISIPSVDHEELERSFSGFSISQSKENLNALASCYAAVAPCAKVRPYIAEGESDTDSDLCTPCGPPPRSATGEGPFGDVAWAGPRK
# KCNQ2 block: inhibitors of rat KCNQ2 potassium channel; O88943; CHO-K1 KCNQ2, FluxOR thallium flux, 20 min; hits give low values; B-score at 10 µM; 1.1% of 310,000 active; AID 2156;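 active = fluorescence ratio B-score at most minus 3 library SDs, with starting brightness B-score within 2 library SDs, cut at about -5.5 in these data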
# The depositor's hits bear a star; i = inactive; . = not tested or not shown. Compounds with a hit are over-represented: about 1.6% of the library has one in this group of screens.
SMILES,KCNQ2 pot,KCNQ2 block
Cc1ccc(-c2ccc(=O)n(CC(=O)NCC3COCCO3)n2)cc1 (stereo not drawn),1.79,i
Cc1nnsc1C(=O)Nc1ccc(S(=O)(=O)N2CCC(C)CC2)cc1,1,i
Cc1onc(-c2c(F)cccc2Cl)c1C(=O)OCC(=O)NC(c1ccccc1)c1ccccc1,-5.58,-5.58*
Cc1cc(C)c(C)c(N=Nc2nc3ccccc3n2C)c1C,.,i
O=C(NCc1ccc(F)cc1)c1cnn2ccccc12,.,i
CCCc1nc(SCC(=O)NCc2ccco2)c2c(=O)n(C)c(=O)n(C)c2n1,2.5,i
Cc1cccc(C)c1NC(=O)/C(=C/c1ccco1)c1ccccc1,.,i
O=C(NCc1cccnc1)c1ccc(-c2cc(Cl)ccc2Cl)o1,-6.8,-6.8*
Cn1cccc1CNCC(O)c1ccccc1 (stereo not drawn),.,i
O=C(Nc1cccnc1)c1cc(-c2ccccc2)on1,1.39,i
CCC(Oc1ccccc1)C(=O)Nc1ccc(S(=O)(=O)Nc2cc(C)on2)cc1 (stereo not drawn),.,i
C/C(CC(C)C)=N\NS(=O)(=O)c1ccc(C)c([N+](=O)[O-])c1,.,i
CC1(C)CC(=O)C(C(C#Cc2ccccc2)C2=C(O)CC(C)(C)CC2=O)=C(O)C1,-5.66,-5.66*
CCOc1cc(C(=S)N2CCCCC2)ccc1OCC(=O)NCc1ccccc1,.,i
COc1cc([N+](=O)[O-])ccc1NC(=O)NCC1CCN(Cc2ccc(Cl)cc2)CC1,-6.13,-6.13*
CC(Oc1cccc(Cl)c1)C(=O)Nc1cc(S(=O)(=O)N2CCOCC2)ccc1N1CCCC1 (stereo not drawn),.,i
Cc1noc(C)c1COC(=O)Cc1ccc(Br)cc1,0.19,i
Cc1ccc2c(c1)N(CC(=O)NCC1CCCO1)C(=O)C(C(C)C)O2 (stereo not drawn),1,i
O=C(CCc1ccc(O)cc1)N/N=C/c1coc2ccccc2c1=O,.,i
CCOC(=O)CCSc1nc(C)cc(C(F)(F)F)c1C#N,-5.74,-5.74*
COc1ccccc1N1CCN(/N=C\c2sccc2C)CC1,-6.19,-6.19*
O=C(CSc1nnc(CNC(=O)c2ccc(F)cc2)o1)NCC1CCCO1 (stereo not drawn),0.36,i
COc1cc(C=C(c2nc3ccccc3s2)c2nc3ccccc3s2)ccc1O,-5.97,-5.97*
Cn1c(=O)n(C)c2cc(N3CCCCC3)c(NC(=O)c3cccc(Cl)c3)cc21,.,i
COc1ccc(Cn2ccnc2SCC(=O)Nc2ccccc2OC)cc1,-6.08,-6.08*
SMILES,KCNQ2 pot,KCNQ2 block
Cc1cc(/C=C(/C#N)c2cccc(F)c2)c(C)n1-c1cccnc1,-8,-8*
Cc1ccc(C(=O)O)cc1N1C(=O)c2cccc3c([N+](=O)[O-])ccc(c23)C1=O,.,i
CN(C)CCN(C(=O)c1ccc2c(c1)OCCO2)c1nc2ccc(Cl)cc2s1,0.29,i
Cc1cccc2c1OCC/C2=N\NC(=O)COc1ccccc1,-7.28,-7.28*
O=[N+]([O-])c1cc(F)c2cccnc2c1O,3.61,i
NC(=O)c1ccc(NC(=O)COc2cccc3ccccc23)cc1,0.03,i
Cc1ccc(C)c(N2CC(C(=O)Nc3nccs3)CC2=O)c1 (stereo not drawn),0.59,i
CCc1cc2c(=O)[nH]c(-c3ccccn3)nc2s1,10.9*,i
O=C(COC(=O)c1ccc(Sc2ccccc2)c([N+](=O)[O-])c1)NC1CCCc2ccccc21 (stereo not drawn),-6.94,-6.94*
Cc1cccc(C)c1Nc1nnc(SCC(=O)c2ccc3c(c2)NC(=O)CO3)s1,.,i
COc1ccc(OC)c(N(CC(=O)N2CCOCC2)S(C)(=O)=O)c1,.,i
Cc1ccccc1N/C(SCc1ccc(Cl)cc1)=C(/C#N)C(=O)NCc1ccco1,-6.96,-6.96*
CN(C)CCCNC(=O)C1(O)c2cc(Br)ccc2NC(=O)N1c1ccc(Cl)cc1 (stereo not drawn),.,i
CCN(CC)S(=O)(=O)c1cccc(NC(=O)COc2ccc(C#N)cc2OC)c1,7.54*,i
O=C(NCc1ccccc1Cl)C1(S(=O)(=O)c2ccc(Cl)cc2)CC1,-5.73,-5.73*
Cc1ccc(-n2c(SCC(N)=O)nc3c(c2=O)C2(CCCC2)Cc2ccccc2-3)cc1,-5.61,-5.61*
CCOc1c(C)cnc2c1c(=O)n(Cc1ccc(Cl)cc1)c(=O)n2C,-5.94,-5.94*
Cc1noc(C)c1S(=O)(=O)N(C)CC(=O)Nc1ccc(F)cc1,0.14,i
Cc1ccccc1-n1c(SCC(=O)O)nc2sc3c(c2c1=O)CCCC3,.,i
O=C1CN(C(=O)COC(=O)c2cc(S(=O)(=O)N3CCOCC3)ccc2Cl)c2ccccc2N1,0.13,i
CCCCN(C)CCn1c(=S)[nH]c2cc(OCC)c(OCC)cc2c1=O,5.4*,i
Cc1nc2c(cc1NC(=O)C(C)(C)C)nc(C)n2Cc1ccccc1,7.28*,i
CC(C)CN(C(=O)COC(=O)CSc1ccc([N+](=O)[O-])cc1)C1CCS(=O)(=O)C1 (stereo not drawn),.,i
CC1CCc2c(sc3ncnc(SCC(=O)Nc4ccc(C(=O)O)cc4)c23)C1 (stereo not drawn),0.97,i
O=C(Nc1ccccc1)O[C@@H]1C[C@H]2CCC(=O)N3CC[C@@H](C1)[C@@H]23,1.05,i
SMILES,KCNQ2 pot,KCNQ2 block
O=C(Nc1cccc(Cl)c1)C1CC1c1ccccc1 (stereo not drawn),0.27,i
CN(C)C(=O)c1nnsc1Sc1ccc(Cl)cc1,1,i
CCC(CC)C(=O)N1CCN(c2ccccc2)CC1,.,i
CCc1ccc(-n2c(=O)c3c(C)c(C(=O)N(C)C)sc3n(CC(=O)NCc3ccco3)c2=O)cc1,0.3,i
CC1CCCN(c2ccc(C(=O)NCc3ccc4c(c3)OCO4)cc2[N+](=O)[O-])C1 (stereo not drawn),8.28*,i
Cc1cc2ccccc2nc1SCC(=O)NC1CCCC1,4.84,i
CCCc1cc(C(=O)N2CCCC(Cc3ccccc3C)(C(=O)OCC)C2)no1 (stereo not drawn),.,i
COc1ccccc1-n1c(=O)c2c3c(sc2n2c(=S)[nH]nc12)CCC3,.,i
C/C(=C\C(=O)c1ccc(Br)cc1)Nc1cccc(Cl)c1,-6.19,-6.19*
CCOc1ccccc1NC(=O)c1cccc2ccccc12,-5.55,-5.55*
S=C(NCc1ccco1)Nc1ccc(Cl)cn1,0.44,i
O=C(C1=C[C@H](C2CC2)C[C@H](OCCCCO)O1)N1CCOCC1,0.21,i
CC(C)SCCCOc1ccc(C(C)(C)C)cc1,-5.81,-5.81*
COc1ccccc1N1CCN(C(=O)C(C)N(c2ccccc2)S(C)(=O)=O)CC1 (stereo not drawn),-5.69,-5.69*
CCOC(=O)c1cc2c(=O)c3cc(C)ccc3oc2nc1C,1.46,i
CN1C(=O)[C@H]2[C@@H](/C=C/c3ccccc3)N3C(=O)CN(Cc4ccc(-c5ccccc5)cc4)C(=O)[C@@]3(Cc3ccccc3)[C@H]2C1=O,.,i
Cc1cc(C)c(C#N)c(N2CCN(c3ccccc3)CC2)n1,.,i
O=C1Nc2cc(Cl)ccc2Nc2cscc21,0.03,i
NC(Cc1c[nH]c2ccccc12)C(=O)Nc1ccccc1 (stereo not drawn),.,i
O=C(CCN1C(=O)[C@@H]2Cc3ccccc3CN2C1=O)N[C@H](Cc1ccccc1)C(=O)O,1.17,i
